Shown are actives, neighbours in structure and some others; about 10% of the full set was active somewhere.
ALDH1A1 inh: inhibitors of human aldehyde dehydrogenase 1A1; Purified ALDH1A1, NADH fluorescence, propionaldehyde substrate; Potency, µM (series often up to 75.3 µM), hits mostly inhibitors; AID 1030; 7.3% of 220,000 active; active = well fitted inhibition curve with a large enough effect, not every such curve was filed as active; inconclusive = small, poorly fitted or top-dose-only effect, or another doubt; inactive = no such curve, though single readings can be large or run the other way
PNC assembly inh: inhibitors of perinucleolar compartment assembly. activity change (PNC), negative = inhibition, % at 10 µM. PC3M PTB-GFP, PNC prevalence imaging, 16 h; hits give low values. 3.1% of 140,000 active. AID 2417;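 active = readout at or below -70, meaning at least 70% loss of cells showing the perinucleolar compartment, a nuclear body marking cancer cells; inconclusive = readout between -30 and a set limit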
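Compounds are pinned in duplicate onto adhered PC3M cells stably expressing GFP-tagged PTB and incubated 16 h at 37 C. Cells are then fixed, nuclei stained with Hoechst, and PNC-positive cells counted.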
ALOX12 inhib: blocks human 12-lipoxygenase activity | P18054 | purified 12-hLO, xylenol orange hydroperoxide absorbance | Potency, µM (doses to about 57.1 µM), hits mostly inhibitors | 0.12% of 150,000 active | AID 1452; note: nearly all actives have a fitted effect of over 55% in size
Target sequence (P18054 whole entry, looked up): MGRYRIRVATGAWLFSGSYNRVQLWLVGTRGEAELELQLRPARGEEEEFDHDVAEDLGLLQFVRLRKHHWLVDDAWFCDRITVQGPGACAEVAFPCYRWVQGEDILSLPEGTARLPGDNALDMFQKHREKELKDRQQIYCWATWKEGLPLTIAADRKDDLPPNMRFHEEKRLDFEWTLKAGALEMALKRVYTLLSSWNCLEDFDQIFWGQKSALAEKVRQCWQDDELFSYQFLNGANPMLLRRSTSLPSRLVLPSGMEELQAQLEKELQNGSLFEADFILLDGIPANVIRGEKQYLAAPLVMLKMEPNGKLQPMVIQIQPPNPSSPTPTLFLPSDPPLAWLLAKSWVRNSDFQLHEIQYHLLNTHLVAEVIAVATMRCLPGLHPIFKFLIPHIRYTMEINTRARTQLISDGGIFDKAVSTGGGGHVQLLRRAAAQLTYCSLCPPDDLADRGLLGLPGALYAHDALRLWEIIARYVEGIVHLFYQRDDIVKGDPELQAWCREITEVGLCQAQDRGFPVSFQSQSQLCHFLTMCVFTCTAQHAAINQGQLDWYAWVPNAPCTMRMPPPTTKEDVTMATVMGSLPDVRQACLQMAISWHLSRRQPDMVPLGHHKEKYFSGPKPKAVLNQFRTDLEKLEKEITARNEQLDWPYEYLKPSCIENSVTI
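Hydroperoxide formation by human 12-lipoxygenase from 40 uM arachidonic acid was followed colorimetrically via ferric-xylenol orange complex, using the 573/405 nm absorbance ratio. Enzyme concentration was 150 nM, with 30 min reaction at room temperature.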
HPGD inh: inhibitors of human 15-hydroxyprostaglandin dehydrogenase (HPGD); purified HPGD, NADH fluorescence kinetic, PGE2 substrate; Potency, µM, hits mostly inhibitors; 4.3% of 150,000 active; AID 894; active = well fitted inhibition curve with a large enough effect, not every such curve was filed as active; inconclusive = small, poorly fitted or top-dose-only effect, or another doubt; inactive = no such curve, though single readings can be large or run the other way
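NADH formation kinetics: reaction with 30 uM PGE2 and 1 mM NAD+ (final), 20 nM enzyme, Tris-HCl pH 8 with Tween 20, after 15 min compound preincubation at room temperature. Fluorescence change, last versus first of five reads.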
GLA spleen mod: alpha-galactosidase A (human) modulation | AID 2107 | 0.008% of 240,000 active | Potency, µM (top dose mostly 80 µM), hits mostly inhibitors | P06280 | human spleen homogenate, 4MU-alpha-Gal fluorescence, 40 min
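Human spleen homogenate (1 ug) as enzyme source, 4-methylumbelliferyl-alpha-D-galactopyranoside 1 mM final, citrate/phosphate pH 5.0 with 0.01% Tween-20. Compounds 40 min at 37C, NaOH/glycine stop; fluorescence Ex 365/Em 440, Hill-fit AC50.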
GLA inh pH 4.5: blocks human alpha-galactosidase A at pH 4.5. purified enzyme, 4-MU-alpha-Gal fluorescence, pH 4.5. P06280. 230,000 tested, under 10 active. activity change, negative = inhibition, % at 105 µM. AID 1467
Hits are given with their value; [ ] = remark or other dose. Unless noted, calls come from the whole dose curve; as a rule, active = well fitted curve in the direction sought with a large enough effect; inconclusive = small, poorly fitted or top-dose-only effect, or another doubt; inactive = no such curve, though single readings can be large; an effect the other way counts as inactive or inconclusive.

For O=C1OC(c2ccccc2)c2ccccc21 (stereo not drawn) the results were ALDH1A1 inh 14µM, PNC assembly inh inactive, ALOX12 inhib inactive, HPGD inh inactive, GLA spleen mod inactive and GLA inh pH 4.5 inactive.
CN(C)C(=O)c1ccc(-c2cc(N(C)Cc3ccco3)ncn2)cc1 was read as ALDH1A1 inh inconclusive and GLA spleen mod inactive.
COc1ccc(CCC(=O)Nc2ccc(C)c([N+](=O)[O-])c2)cc1 was read as ALDH1A1 inh 10µM, PNC assembly inh inconclusive, ALOX12 inhib inactive, HPGD inh 13µM, GLA spleen mod inactive and GLA inh pH 4.5 inactive.
For CC(NC(=O)/C(C#N)=C/c1ccc(Cl)c([N+](=O)[O-])c1)c1ccccc1 (stereo not drawn) the results were ALDH1A1 inh inactive, PNC assembly inh -100, ALOX12 inhib inactive, HPGD inh inactive, GLA spleen mod inactive and GLA inh pH 4.5 inactive.
`CCCCC(CC(O)COCC(C)C)C(=O)NNC(=S)Nc1ccccc1` (stereo not drawn) gave ALDH1A1 inh 10µM, PNC assembly inh inconclusive, ALOX12 inhib inactive, HPGD inh inactive, GLA spleen mod inactive and GLA inh pH 4.5 inactive.
`CCN1CCN(CC(=O)Nc2cc3c(cc2C(C)=O)OCO3)CC1` gave ALDH1A1 inh inconclusive, GLA spleen mod inactive and GLA inh pH 4.5 inactive.
For COc1ccc(OC)c(NC(=O)CSc2nnc(CNC(=O)COc3ccc(Cl)cc3)o2)c1 the results were ALDH1A1 inh 20µM, PNC assembly inh inconclusive, ALOX12 inhib inactive, HPGD inh inactive, GLA spleen mod inactive and GLA inh pH 4.5 inactive.
COc1ccc(C(=O)OC/C(O)=C(\C#N)c2nc3ccccc3[nH]2)cc1S(=O)(=O)N1CCOCC1 was read as ALDH1A1 inh inactive, PNC assembly inh inactive, ALOX12 inhib inactive, HPGD inh inactive, GLA spleen mod inactive and GLA inh pH 4.5 inactive.
For CCOC(=O)c1c(/N=C/N(C)C)sc(/C=N/Nc2ccccc2)c1-c1ccccc1Cl the results were ALDH1A1 inh 12.6µM, PNC assembly inh inactive, ALOX12 inhib inactive, GLA spleen mod inactive and GLA inh pH 4.5 inactive.
For COc1cccc(C(c2sc3ncnn3c2O)N2CCc3ccccc3C2)c1 (stereo not drawn) the results were ALDH1A1 inh inconclusive, PNC assembly inh inactive, ALOX12 inhib inactive, HPGD inh inconclusive, GLA spleen mod inactive and GLA inh pH 4.5 inactive.
Screening Oc1ccccc1/C=N/Nc1nccnc1Cl returned ALDH1A1 inh inactive, PNC assembly inh -88, ALOX12 inhib inactive, HPGD inh inactive, GLA spleen mod inactive and GLA inh pH 4.5 inactive.
Screening COc1ccc(C(=O)N2CCN(Cc3cn[nH]c3-c3ccc(OC)cc3F)CC2)cc1 returned ALDH1A1 inh 1µM, GLA spleen mod inactive and GLA inh pH 4.5 inactive.
For O=C(/C=C/Nc1cccc([N+](=O)[O-])c1)c1cccs1 the results were ALDH1A1 inh 14µM, PNC assembly inh inactive, ALOX12 inhib inactive, HPGD inh inactive, GLA spleen mod inactive and GLA inh pH 4.5 inactive.
`Cn1c(=O)oc2cc(S(=O)(=O)Nc3cccc(C(=O)O)c3)ccc21` gave ALDH1A1 inh inactive, PNC assembly inh inactive, ALOX12 inhib inactive, HPGD inh inactive, GLA spleen mod inactive and GLA inh pH 4.5 inactive.
For CS(=O)(=O)N(Cc1ccc(C(=O)NN=C2CCCCCC2)cc1)c1ccccc1 the results were ALDH1A1 inh 16µM, PNC assembly inh inactive, ALOX12 inhib inactive, HPGD inh inactive, GLA spleen mod inactive and GLA inh pH 4.5 inactive.
For CN(C)Cc1ccccc1-c1cc(NC2CC2)ncn1 the results were ALDH1A1 inh inactive, ALOX12 inhib inactive, HPGD inh inactive, GLA spleen mod inactive and GLA inh pH 4.5 inactive.
For COc1ccc(N2C(=O)CC(SCC(=O)O)C2=O)cc1 (stereo not drawn) the results were ALDH1A1 inh inconclusive, PNC assembly inh inactive, ALOX12 inhib inactive, HPGD inh inactive, GLA spleen mod inactive and GLA inh pH 4.5 inactive.
Cc1cc(C(F)F)n2ncc(C(=O)NC3CCCCCC3)c2n1 was read as ALDH1A1 inh 12.6µM, PNC assembly inh inactive, ALOX12 inhib inactive, HPGD inh 22.4µM, GLA spleen mod inactive and GLA inh pH 4.5 inactive.
Screening CCOC(=O)CCN1CCN(C(=O)c2ccc(-n3c(=O)c(=O)[nH]c4ccccc43)cc2)CC1 returned ALDH1A1 inh inconclusive, ALOX12 inhib inactive and HPGD inh inactive.
Screening COc1ccc2c(c1)/C(=N/N1C(=O)c3ccccc3C1=O)C(=O)N2 returned ALDH1A1 inh inconclusive, GLA spleen mod inactive and GLA inh pH 4.5 inactive.
For Cc1ccnc(NC(=O)c2ccc3c(c2)S(=O)(=O)c2ccccc2C3=O)c1 the results were GLA spleen mod inactive and GLA inh pH 4.5 inactive.
CCCCC/C=C\C/C=C\CCCCCCCC(=O)NC(C)C(=O)O (stereo not drawn) was read as ALDH1A1 inh inactive, ALOX12 inhib inactive, HPGD inh inactive, GLA spleen mod inactive and GLA inh pH 4.5 inactive.
O=C(CSc1ncn[nH]1)Nc1ccc(Br)cc1F was read as ALDH1A1 inh inactive, PNC assembly inh inactive, ALOX12 inhib inactive, HPGD inh inactive, GLA spleen mod inactive and GLA inh pH 4.5 inactive.
CC(C)c1c(O)nc(SCCN2CCOCC2)[nH]c1=O was read as ALDH1A1 inh inconclusive, PNC assembly inh inactive, ALOX12 inhib inactive, HPGD inh inactive, GLA spleen mod inactive and GLA inh pH 4.5 inactive.
`CC1CCN(c2c(NCc3ccc(C(=O)N4CCc5ccccc54)cc3)c(=O)c2=O)CC1` gave ALDH1A1 inh inconclusive, PNC assembly inh inconclusive, ALOX12 inhib inactive, HPGD inh 18µM, GLA spleen mod inactive and GLA inh pH 4.5 inactive.
For COC(=O)c1c(N)n(-c2ccc(N3CCOCC3)cc2)c2nc3ccccc3nc12 the results were ALDH1A1 inh 17.8µM, PNC assembly inh inactive, ALOX12 inhib inactive, HPGD inh inactive, GLA spleen mod inactive and GLA inh pH 4.5 inactive.
For O=[N+]([O-])c1ccc(Nc2cccc(F)c2)nc1 the results were ALDH1A1 inh inactive, GLA spleen mod inactive and GLA inh pH 4.5 inactive.
O=C(Nc1ccc(CN2CCOCC2)cc1)c1ccc(-c2cc(Cl)ccc2Cl)o1 was read as ALDH1A1 inh inconclusive, PNC assembly inh inactive, ALOX12 inhib inactive, HPGD inh inconclusive, GLA spleen mod inactive and GLA inh pH 4.5 inactive.
For O=C(O)CCC(=O)Nc1ccc(N2CCCCCC2)cc1 the results were ALDH1A1 inh 11.2µM, PNC assembly inh inactive, ALOX12 inhib inactive, HPGD inh inactive, GLA spleen mod inactive and GLA inh pH 4.5 inactive.
For Cc1ccc([N+](=O)[O-])cc1N=Nc1c(-c2ccc([N+](=O)[O-])cc2)[nH]n(C(N)=S)c1=O the results were ALDH1A1 inh 11µM, GLA spleen mod inactive and GLA inh pH 4.5 inactive.
For CC(C)C1O/C(=N/C(=O)Nc2ccc(Cl)c(Cl)c2)NC1=O (stereo not drawn) the results were ALDH1A1 inh inconclusive, PNC assembly inh inactive, ALOX12 inhib inactive, HPGD inh 20µM, GLA spleen mod inactive and GLA inh pH 4.5 inactive.
